Results on 3 molecules are retold here after PubChem BioAssay (NCATS).

Assay [1] concerns the target Rap guanine nucleotide exchange factor 3 (Homo sapiens) (UniProt O95398). Nature of the assay: Confirmatory qHTS for agonist of cAMP-regulated guanine nucleotide exchange factor 3 (EPAC1) (AID 1645881).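 Note: EPAC1 catalysed release of BODIPY-GDP from Rap1B seen as fluorescence loss; 100% = effect of cAMP agonist control; nearly all actives have a fitted effect of over 75% in size.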 On the technique in general: qHTS replaces the single test concentration by a dilution series.
Assay [2] deals with Rap guanine nucleotide exchange factor 4 (Homo sapiens) (UniProt Q8WZA2). Nature of the assay: Confirmatory qHTS for agonist of cAMP-regulated guanine nucleotide exchange factor 4 (EPAC2) (AID 1645884).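 Note: nucleotide exchange releases bodipy-GDP from Rap1 and this lowers its fluorescence; % is set by controls: 0 for no effect and ±100 for the full control effect; nearly all actives have a fitted effect of over 65% in size.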
For assay [3] the target is unchanged. Nature of the assay: Confirmatory qHTS for antagonist of cAMP-regulated guanine nucleotide exchange factor 4 (EPAC2) (AID 1645885). For activity change, negative = inhibition: % is set by controls: 0 for no effect and ±100 for the full control effect. Note: nearly all actives have a fitted effect of over 25% in size. Note: potency is the fitted concentration of half-maximal effect.
Assay [4] deals with Rap guanine nucleotide exchange factor 3 (Homo sapiens) (UniProt O95398). Nature of the assay: Counterscreen qHTS for antagonist of cAMP-regulated guanine nucleotide exchange factor 3 (EPAC1) (AID 1645888).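 For activity change, negative = inhibition: fluorescence loss as bound BODIPY-GDP is released from Rap1B; % of control where 0% means no effect.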 Note: potency is the fitted concentration of half-maximal effect. The method in brief:
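Rap1B–BODIPY-GDP (250 nM) with 50 uM GDP; compounds pin-transferred to 9.74 nM–152 uM final (activator) or from 7.32 nM upwards (inhibitor). Fluorescence Ex/Em 480/540 nm read at 5 and 30 min, then after adding cAMP or buffer, at room temperature.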
(In general: The purpose of a counterscreen is to sort out artefacts and off-target activity.)

Molecules are shown by their SMILES. Inconclusive results are not listed. Values without a mark were called inactive. Calls of active or inactive are those of the source. Calls come from the whole dose curve; as a rule, active = well fitted curve in the direction sought with a large enough effect; inconclusive = small, poorly fitted or top-dose-only effect, or another doubt; inactive = no such curve, though single readings can be large; an effect the other way counts as inactive or inconclusive.

Sequence of Rap guanine nucleotide exchange factor 3 (Homo sapiens) (O95398 whole entry, looked up): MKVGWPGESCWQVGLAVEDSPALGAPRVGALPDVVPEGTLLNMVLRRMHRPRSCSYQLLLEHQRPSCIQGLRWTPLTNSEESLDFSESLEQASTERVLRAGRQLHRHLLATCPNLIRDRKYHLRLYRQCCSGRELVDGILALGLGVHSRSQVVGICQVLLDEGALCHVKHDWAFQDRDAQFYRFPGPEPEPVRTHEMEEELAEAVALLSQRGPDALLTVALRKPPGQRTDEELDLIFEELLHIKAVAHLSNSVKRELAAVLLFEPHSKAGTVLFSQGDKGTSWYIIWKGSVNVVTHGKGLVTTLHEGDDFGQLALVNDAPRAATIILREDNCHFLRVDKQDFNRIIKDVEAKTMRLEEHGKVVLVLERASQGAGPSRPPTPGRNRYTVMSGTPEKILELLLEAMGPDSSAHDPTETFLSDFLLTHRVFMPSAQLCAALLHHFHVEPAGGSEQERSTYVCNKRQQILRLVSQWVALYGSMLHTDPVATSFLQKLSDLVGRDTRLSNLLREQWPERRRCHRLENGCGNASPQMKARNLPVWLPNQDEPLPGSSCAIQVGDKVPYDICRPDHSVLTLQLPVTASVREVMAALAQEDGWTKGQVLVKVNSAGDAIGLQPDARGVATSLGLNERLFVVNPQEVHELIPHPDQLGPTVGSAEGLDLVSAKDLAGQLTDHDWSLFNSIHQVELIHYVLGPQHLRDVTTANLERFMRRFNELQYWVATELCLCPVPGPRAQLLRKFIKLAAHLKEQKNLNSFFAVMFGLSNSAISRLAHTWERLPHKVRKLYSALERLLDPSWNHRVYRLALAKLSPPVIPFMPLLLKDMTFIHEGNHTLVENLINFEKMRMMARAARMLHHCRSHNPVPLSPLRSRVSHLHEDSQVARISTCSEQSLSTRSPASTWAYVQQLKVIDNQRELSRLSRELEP
Sequence of Rap guanine nucleotide exchange factor 4 (Homo sapiens) (Q8WZA2 whole entry, looked up): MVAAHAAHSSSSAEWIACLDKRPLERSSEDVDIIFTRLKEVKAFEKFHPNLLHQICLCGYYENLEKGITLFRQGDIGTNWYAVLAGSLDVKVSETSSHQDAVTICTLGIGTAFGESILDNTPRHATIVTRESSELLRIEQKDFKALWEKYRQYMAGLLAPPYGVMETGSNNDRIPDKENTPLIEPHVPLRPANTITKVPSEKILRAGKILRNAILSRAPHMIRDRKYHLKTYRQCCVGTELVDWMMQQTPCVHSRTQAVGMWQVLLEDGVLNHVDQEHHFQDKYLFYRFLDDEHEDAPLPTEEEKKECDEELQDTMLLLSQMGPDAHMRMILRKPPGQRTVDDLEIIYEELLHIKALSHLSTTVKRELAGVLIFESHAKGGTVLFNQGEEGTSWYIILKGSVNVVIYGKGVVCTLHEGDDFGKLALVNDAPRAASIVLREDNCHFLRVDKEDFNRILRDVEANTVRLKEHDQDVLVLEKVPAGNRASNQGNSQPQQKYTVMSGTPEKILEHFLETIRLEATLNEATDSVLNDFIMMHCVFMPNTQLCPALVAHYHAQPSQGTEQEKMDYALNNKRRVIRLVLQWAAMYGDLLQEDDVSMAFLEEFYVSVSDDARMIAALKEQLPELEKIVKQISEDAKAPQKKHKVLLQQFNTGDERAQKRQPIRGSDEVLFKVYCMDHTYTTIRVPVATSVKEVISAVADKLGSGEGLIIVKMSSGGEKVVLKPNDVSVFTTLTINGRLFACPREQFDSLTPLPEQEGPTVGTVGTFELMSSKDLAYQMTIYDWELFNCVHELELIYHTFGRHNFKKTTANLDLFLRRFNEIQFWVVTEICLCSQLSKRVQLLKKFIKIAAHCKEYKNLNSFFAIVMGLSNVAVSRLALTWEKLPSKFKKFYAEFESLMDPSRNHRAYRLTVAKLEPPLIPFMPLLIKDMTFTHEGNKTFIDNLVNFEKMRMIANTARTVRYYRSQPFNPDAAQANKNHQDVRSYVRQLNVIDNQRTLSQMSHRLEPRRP

Take `Oc1c(Br)cc(Br)cc1CNc1cccc2cccnc12`: the Potency entry in assay [1], in assay [2] and in assay [4] was “inactive” each time. Further, in assay [3], the Potency was 26.9 µM (active).

Turning to `CCOc1cc(CNCCSc2nnnn2C)ccc1OCc1ccc(Cl)cc1Cl`, the Potency entry in assay [1] and in assay [2] was “inactive” each time. The Potency is 4.26 µM (active) in assay [3] and 63.1 µM (active) in assay [4].

As to `CCOC(=O)c1cc2c(ccn2C)n1CC(=O)N1CCN(c2cccc(C(F)(F)F)c2)CC1`, the Potency entry in assay [1] and in assay [3] was “inactive” throughout. For the same molecule, the activation in assay [2] is 0% [at 17.1 µM, percent relative to cAMP agonist control]. Also, the activity change, negative = inhibition in assay [4] is 12.9% [at 30.8 µM].
